A number with no mark means an inactive call. No rule for the calls is given here.

This assay deals with Pantothenate synthetase (Mycobacterium tuberculosis (strain ATCC 25618 / H37Rv)) (UniProt P9WIL5). Briefly: Coupled enzyme confirmation of inhibitors against recombinant Mtb PanC (AID 375).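 Also: 0% = full reaction with vehicle and 100% = no enzyme background.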 Particulars: coupled enzyme assay; at 10 µM, stronger effect = higher value.
Sequence of Pantothenate synthetase (Mycobacterium tuberculosis (strain ATCC 25618 / H37Rv)) (P9WIL5 whole entry, looked up): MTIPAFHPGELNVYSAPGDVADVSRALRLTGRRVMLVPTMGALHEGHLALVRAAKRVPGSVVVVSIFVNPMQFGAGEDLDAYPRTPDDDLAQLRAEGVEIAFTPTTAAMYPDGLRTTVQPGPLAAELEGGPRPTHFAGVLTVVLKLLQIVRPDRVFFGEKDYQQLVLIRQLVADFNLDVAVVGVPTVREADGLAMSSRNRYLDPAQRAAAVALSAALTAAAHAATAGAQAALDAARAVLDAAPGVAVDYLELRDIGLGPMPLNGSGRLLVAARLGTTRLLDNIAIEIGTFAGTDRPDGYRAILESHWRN
`Cc1c(NS(=O)(=O)c2ccc3c(c2)c(=O)n(C)c(=O)n3C)c(=O)n(-c2ccccc2)n1C`: the inhibition is 14%. As for `CCCCn1nnc(NC(=O)c2cc3ccccc3o2)n1`, the figure is 0%; as for `COc1cccc(C2C(C(N)=O)=C(C)Nc3nc(CCCO)nn32)c1OC` (centres undefined), 3%; as for `CCOc1cc(C)c(Cl)cc1S(=O)(=O)N(C)C`, 5%.

Regarding `CCc1nc(C)c(-c2ccccc2)c(=O)[nH]1`, the inhibition is 6%. For the compound `CC(=O)OC(C(=O)NC1CCCCC1)c1ccncc1` (centres undefined), the inhibition was 10%. As for `Cc1ccc(NC(=O)CSc2nnc(CSc3nc(C)cc(C)n3)n2Cc2ccco2)c(C)c1`, the figure is 0%; as for `CCCSc1nnc2nc3c(nn12)c1ccccc1n3C`, 0%; as for `c1csc(-c2nc3nc4ccccc4nc3n2Cc2ccc3c(c2)OCO3)c1`, 0%. Next, `CCn1c(=O)cc(OCC(=O)NCCCN2CC(C)CC(C)C2)c2ccccc21` (centres undefined): 3%; `COc1ccc(-n2ncc3c(N4CCN(c5cccc(C)c5C)CC4)ncnc32)cc1`: 0%.

Take `COc1cccc(C2C(C#N)=C(N)OC3=C2C(=O)CCC3)c1OC(=O)c1ccco1` (centres undefined): the inhibition is 13%. Take `Nc1cccc2c1C(=O)N(c1ccccc1)C2=O`: the inhibition is 0%. Next, `O=C(CN1CCCN(S(=O)(=O)c2ccc(Br)cc2)CC1)Nc1ccc2cn[nH]c2c1`: 0%. For the compound `CCOC(=O)C1CCN(C(=O)c2ccc(OC)cc2OC)CC1`, the inhibition is 2%. With `COc1ccccc1N1CCN(Cc2nnnn2CCc2ccccc2)CC1`, the inhibition is 0%.

Take `Oc1c(I)cc(I)c2cccnc12`: the inhibition was 2%. Next, `O=C(COC(=O)Cc1cccc(C(F)(F)F)c1)NCC1CCCO1` (centres undefined): 3%. Next, `CCO/C([O-])=N/c1c[n+](N2CCOCC2)no1`: 0%. On to `COc1ccc(OC)c(NC(=O)c2nnn(Cc3ccc(Br)cc3F)c2N)c1`, for which the inhibition was 0%. As for `CCCCCSc1nc2c(cnn2-c2ccccc2)c(=O)[nH]1`, the figure is 11%; as for `Cc1ccc2c(c1)NC(=O)C(CC(=O)NCCN(CC(C)C)CC(C)C)O2` (centres undefined), 2%. As for `O=C(N1CCCCCC1)N1CCN(S(=O)(=O)N2CCCCC2)CC1`, the figure is 0%; as for `CCOc1ccc2nc(NC(=O)CSc3nc4ccccc4c(=O)n3Cc3ccco3)sc2c1`, 0%.

For the origin of these results see PubChem BioAssay.
